# Screening data deposited in PubChem by National Center for Advancing Translational Sciences (NCATS).
# A selection: hits, their analogues and other compounds. The true share with any hit is near 7.5%.
# Vaccinia mCherry: inhibitors of vaccinia virus infection (mCherry reporter signal); AID 720579; 310,000 tested, 0.63% active; Vaccinia virus mCherry reporter infection, fluorescence; Potency, µM (doses to about 36.5 µM), for the others: top-dose activity change, negative = inhibition, most hits filed as inhibitors; calls by dose curve; tested in A549 cells; note: potency is the fitted concentration of half-maximal effect; nearly all actives have a fitted effect of over 35% in size
# HCV inhibitor: blocks hepatitis C virus | Huh7.5.1 HCVcc-Cre infection, luciferase reporter, 44 h | Potency, µM (top dose mostly 41.8 µM), inactives show at the top dose activity change, negative = inhibition, hits mostly inhibitors | 340,000 tested, 3.4% active | AID 651820; note: potency is the fitted concentration of half-maximal effect
#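 Infectious HCVcc-Cre (~0.5 moi) was added to cells just after compound, with cells seeded 4 h earlier at 1,000 per well. Luciferase activity after 44 h culture reported infection; substrate was incubated 15 min at room temperature before reading.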
# Vaccinia Venus: inhibitors of vaccinia virus (Venus reporter) | Vaccinia virus Venus reporter expression, fluorescence | AID 720580 | Potency, µM (top dose mostly 36.5 µM), inactives show at the highest dose activity change, negative = inhibition, most hits filed as inhibitors | 330,000 tested, 0.46% active; calls by dose curve; tested in A549 cells; note: potency is the fitted concentration of half-maximal effect; nearly all actives have a fitted effect of over 30% in size
# Giardia FBPA inh: inhibitors of Giardia lamblia fructose-1,6-bisphosphate aldolase; AID 2451; purified Giardia FBPA; 290,000 tested, 0.71% active; A8B2U2; Potency, µM (doses to about 59.6 µM), without a hit: top-dose activity, negative = inhibition, most hits filed as inhibitors; note: potency is the fitted concentration of half-maximal effect; nearly all actives have a fitted effect of over 55% in size
# Target sequence (A8B2U2 whole entry, looked up): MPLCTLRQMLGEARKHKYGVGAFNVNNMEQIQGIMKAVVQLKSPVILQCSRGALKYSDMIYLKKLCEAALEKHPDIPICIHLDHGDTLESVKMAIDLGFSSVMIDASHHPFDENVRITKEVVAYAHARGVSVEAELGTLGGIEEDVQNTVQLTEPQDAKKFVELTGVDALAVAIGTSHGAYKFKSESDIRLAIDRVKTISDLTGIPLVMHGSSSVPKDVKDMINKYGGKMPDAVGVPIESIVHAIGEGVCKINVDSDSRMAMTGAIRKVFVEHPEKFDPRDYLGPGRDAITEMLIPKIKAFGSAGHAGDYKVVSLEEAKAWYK
#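 Giardia FBPA (40 nM reagent) was preincubated 10 min at RT with compound (up to 57.5 uM final), then substrate plus GAPDH/TPI/NAD/arsenate coupling system with diaphorase/resazurin was added; resorufin fluorescence (525/598 nm) was read after 20 min.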
# HCMV antiviral: human cytomegalovirus inhibition; activity change, negative = inhibition, % at 57.5 µM; 410,000 tested, 4.5% active; HFF cells, HCMV-luciferase reporter, 72 h; hits give low values; in the data active = activity change below about -60%; inconclusive = no clear call, values can overlap the other calls; inactive = above about -39%
#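 Compounds were evaluated in HFFs infected with an HCMV luciferase reporter virus (MOI 1 PFU/cell). Luciferase in lysates collected 72 h post infection served as the replication measure.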
# FMDV antiviral: blocks foot and mouth disease virus; FMDV antiviral cell-based qHTS; Potency, µM (titrated, usually from 57.9 µM), for inactives: at the highest dose activity change, negative = inhibition, most hits filed as inhibitors; 410,000 tested, 1.2% active; AID 1159524; calls by dose curve; tested in HEK293T cells; note: read-out not given here; potency is the fitted concentration of half-maximal effect; nearly all actives have a fitted effect of over 45% in size
# Numbers without * were called inactive; i = inactive; ? = inconclusive; nt = not tested or not shown; ! = a repeat was not active; [ ] = dose if it differs, or a comment. Unless noted, calls come from the whole dose curve; as a rule, active = well fitted curve in the direction sought with a large enough effect; inconclusive = small, poorly fitted or top-dose-only effect, or another doubt; inactive = no such curve, though single readings can be large; an effect the other way counts as inactive or inconclusive. % is set by controls: 0 for no effect and ±100 for the full control effect.
SMILES,Vaccinia mCherry,HCV inhibitor,Vaccinia Venus,Giardia FBPA inh,HCMV antiviral,FMDV antiviral
Cc1[nH]c2ccccc2c1/C=C(\C#N)C(=O)NCc1ccccc1,i,?,-16%,0%,8,-1%
CC(OC(=O)c1ccc(Cl)c(S(N)(=O)=O)c1)C(=O)NCC1CCCCC1 (stereo not given),nt,?,nt,nt,-87*,3%
N=c1n(CCN2CCCCC2)c2ccccc2n1CC(O)COc1ccccc1 (stereo not given),-9%,11µM*,-22%,-3%,20,40µM*!
O=C1/C(=C/c2ccc([N+](=O)[O-])cc2)C=C(c2ccccc2)N1c1ccc(O)cc1,nt,?,nt,-8%,-83*,?
CCC(c1nnnn1CS(=O)(=O)c1ccc(C)cc1)N1CCN(c2nc3ccccc3s2)CC1 (stereo not given),i,?,-19%,-4%,-64*,nt
CC(C)Oc1ccc(C(=O)Nc2ccc3c(c2)CCCN3C(=O)c2cccs2)cc1,?,nt,?,nt,-89*,22µM*
CCN(C(=O)COc1ccc(F)cc1Br)c1c(N)n(Cc2ccccc2)c(=O)[nH]c1=O,nt,6%,nt,nt,8,-15%
CCOc1cccc(C(=O)NC(=S)Nc2ccc(N3CCN(CC)CC3)cc2)c1,i,?,-15%,-15%,-30,4%
CSc1nsc(/C=C/Nc2ccc(F)cc2)c1C#N,-6%,-24%,9%,?,40,61%
CCOC(=O)C1=CCN(S(=O)(=O)c2ccccc2Br)C1c1ccc(Cl)c(Cl)c1 (stereo not given),6%,nt,-8%,nt,-39,-24%
CC(Oc1ccc(Cl)cc1Cl)C(=O)NNC(=O)c1ccncc1 (stereo not given),i,3%,-21%,nt,3,11%
CCOC(=O)C1(Cc2cccc(F)c2)CCN(Cc2c(C)nn(CC)c2C)CC1,nt,13µM*,nt,0%,?,?
Cc1ccc2c(c1)N(C(=O)N1CCC(C(=O)NCc3ccccc3C)CC1)CC(C)O2 (stereo not given),-14%,nt,-10%,nt,-17,?
CN(C)c1ccc(/C=C/c2c(Br)cnc3ccccc23)cc1,-17%,nt,-18%,nt,nt,nt
COc1ccc2[nH]c(-c3ccc(F)cc3F)cc(=O)c2c1,nt,nt,nt,-7%[89.2 µM],nt,nt
C=C1C(=O)CC2=C1[C@](Cc1ccc(F)cc1)(C(=O)OC)N(C(=O)c1ccccc1)C2,-3%,nt,-4%,nt,-9,?
CC(C)Cc1ccc(CN2CCCC(NC(=O)CSc3nncn3C)C2)cc1 (stereo not given),nt,nt,nt,nt,-15,nt
CN(C(=O)c1nc(-c2cccc(F)c2)n2c1CCCCC2)c1ccccc1F,i,nt,-1%,nt,-62*,-13%
Cc1ccc2[nH]c(CN3CCC(CO)(CC4CCCCO4)CC3)c(C)c2c1 (stereo not given),?,-15%,7%,0%,-70*,-20%
CCOc1ccccc1CNC(=O)c1ccc2c(c1)nc1n2CCCCC1,-25%,nt,21%,nt,-68*,19%
CC1CCc2c(sc3ncnc(NCCN4CCOCC4)c23)C1 (stereo not given),-5%,?,-17%,0%,-15,-15%
COc1ccc(/C(C)=N/OC/C(O)=C(\C#N)c2nc3ccccc3[nH]2)cc1,-3%,26%,-17%,9%,-14,-9%
O=C(N/C(=C/c1cccs1)C(=O)N1CCCCCC1)c1ccccc1,-10%,15%,-13%,0%,-98*,63%
O=C(O)c1cccc(Cl)n1,-15%,19%,-6%,-24%,0,54%
Cc1cccc(Cn2c(-c3ccc[nH]c3=O)nc3ccccc32)c1,nt,10%,nt,2%,?,-18%
